Compound activity as filed in PubChem BioAssay.
Sampled rows, rich in hits. Any-hit rate of the full collection: about 1.2%.
PKA-R1A activ = activators of PKA-R1A holoenzyme, primary screen, biochemical, fluorescence polarization, Cy5-IP20, bovine R1A, mouse PKAc. 340,000 compounds, 0.083% hits. PKA-R1A dissociation; scaled: DMSO 0%, 113 µM cGMP 100%. activation, % at 11.4 µM. AID 504707, 2011. cAMP-dependent protein kinase type I-alpha regulatory subunit (Bos taurus) + …;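 active = percent activation above the mean of all tested compounds plus 3 SD, cut at about 19% in these data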;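 also: higher means more PKAc released from R1A so a rise in polarization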
PG9 binder = binders of HIV-1 gp120 antibody PG9, primary screen, biochemical, TR-FRET | 360,000 compounds, 0.43% hits | inhibition, % at 6.7 µM | AID 624416, 2012 | HIV-1 gp120 / PG9 antibody interaction | TR-FRET gp120-PG9 antibody binding; in the data active = inhibition above about 8.5%
NR1D1 modulator = modulators of Rev-erb alpha DNA binding, primary screen, biochemical, FITC-DNA, fluorescence polarization, uHTS. Nuclear receptor subfamily 1 group D member 1 (Homo sapiens), P20393. Rev-erbα–FITC-DNA binding, 90 min. activity, % at 10 µM. 370,000 compounds, 0.79% hits;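 active = activity above about 14%, limit read from the data; passing the limit was not always enough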;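 also: 0% = DMSO wells with 35 nM protein and 100% = DMSO wells with 750 nM protein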
PKA-R2B act = activators of PKA-R2B holoenzyme, primary screen, biochemical, fluorescence polarization, Cy5-IP20, human | PKA-R2B holoenzyme dissociation; R2B truncated from residue 108, S112A mutant; 0% DMSO only, 100% 113 µM cGMP | AID 504700, 2011 | activation, % at 11.4 µM | 340,000 compounds, 0.079% hits | cAMP-dependent protein kinase catalytic subunit beta (Homo sapiens) + cAMP-dependent …;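 active = activation above a cutoff set at the mean over all compounds plus 3 SD, cut at about 18% in these data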;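 also: higher means more holoenzyme dissociation and a rise in polarization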
R2B FP artifact = fluorescence polarization artefacts, biochemical, artefact control for PKA-R2B activator project | shares compounds with PKA-R2B act | FP artifact counterscreen | activation, % at 11.4 µM | 270 compounds, 6% hits; in the data active = activation above about 20%;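 also: Cy5 labelled IP20 peptide probe with compound but no PKA protein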
PKA-R2B act conf = activators of PKA-R2B holoenzyme, confirmation, biochemical, fluorescence polarization, human. shares compounds with PKA-R2B act. PKA-R2B complex, activation. activation, % at 11.4 µM. 270 compounds, 9% hits; in the data active = activation above about 19%
R1A FP artifact = FP signal interference without PKA proteins, confirmation, artefact control for PKA-R1A activator project, biochemical, fluorescence polarization, triplicate. AID 504799, 2011. 280 compounds, 7% hits. Cy5-IP20 peptide alone, fluorescence polarization artifact counterscreen. shares compounds with PKA-R1A activ. activation, % at 11.4 µM;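 active = mean activation over triplicate runs exceeds the adjusted cutoff derived for the parent primary screen, cut at about 19% in these data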;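 also: no PKA protein present so any polarization rise reflects compound interference; 0% = tracer peptide mix alone and 100% = mix with added PKA catalytic subunit; higher means stronger polarization artifact and likely false positive in parent screen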
PKA-R1A confirm = activators of PKA-R1A holoenzyme, confirmation, biochemical, fluorescence polarization, Cy5-IP20, triplicate. activation, % at 11.4 µM. 280 compounds, 9% hits. shares compounds with PKA-R1A activ. AID 504800, 2011. PKA-R1A holoenzyme dissociation;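 active = mean activation over replicate wells exceeds the adjusted hit threshold taken from the earlier primary screen, cut at about 20% in these data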;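 also: 0% = holoenzyme mix with DMSO only and 100% = cGMP-activated control wells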
Target sequence (P00514 whole entry, looked up): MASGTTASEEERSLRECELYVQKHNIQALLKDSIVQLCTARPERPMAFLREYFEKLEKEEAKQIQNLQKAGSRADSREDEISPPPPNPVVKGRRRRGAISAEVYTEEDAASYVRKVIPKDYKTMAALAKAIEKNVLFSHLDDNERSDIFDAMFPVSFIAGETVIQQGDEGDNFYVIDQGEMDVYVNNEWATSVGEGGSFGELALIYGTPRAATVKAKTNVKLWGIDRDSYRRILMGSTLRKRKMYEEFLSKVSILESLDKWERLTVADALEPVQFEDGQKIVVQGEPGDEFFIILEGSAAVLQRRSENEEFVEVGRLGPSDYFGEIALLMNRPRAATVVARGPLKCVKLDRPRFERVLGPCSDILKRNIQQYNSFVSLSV
The depositor's hits bear a star; · = no result shown.

SMILES | PKA-R1A activ | PG9 binder | NR1D1 modulator | PKA-R2B act | R1A FP artifact | PKA-R1A confirm | others
CN1C(=O)N(C)c2ccc(C=O)c3cccc1c23 | -10.3 | -3.4 | 7.9 | -2.9 | · | ·
O=C(NCc1nc2ccccc2[nH]1)C1=C[C@H](c2ccc(Br)cc2)C[C@H](OCc2ccc(CO)cc2)O1 | 35.3* | -1.1 | -3.0 | 26.5* | 27.4* | 26.8* | R2B FP artifact=27.4*;PKA-R2B act conf=21.7*
O=C(O)c1ccc2cccnc2n1 | 19.7* | 1.1 | 0.4 | 1.7 | 4.9 | 1.7
CC(C)N(CC(=O)Nc1ccc(Cl)cc1C(F)(F)F)C(=O)CCl | 19.5* | 0.0 | -6.9 | -2.8 | 4.8 | 2.3
CC(C)(C)C(=O)NCc1ccc(C(=O)CSc2nnc(C3CC3)n2C2CC2)s1 | 19.7* | -1.9 | -3.0 | 0.4 | -2.2 | 0.5
COc1ccc2c(c1)Sc1ccc(Cl)cc1N2 | · | · | -1.2 | · | · | ·
Cc1ccc2c(N)c(C#N)sc2n1 | 2.3 | 0.5 | 0.4 | -15.0 | · | ·
Cc1ccccc1NC(=O)Cc1nc(COC(=O)c2cc(Br)ccc2O)cs1 | 0.7 | 2.2 | 17.1 | 3.0 | · | ·
COc1ccc(/C=C2\SC(=O)N(CC(=O)Nc3ccc(O)cc3)C2=O)cc1OC | 22.8* | -1.2 | -2.9 | 17.2 | 18.3 | 22.8*
CCCCNC(=O)CCn1c(=O)c2ccccc2n(Cc2ccc(F)cc2)c1=O | 22.4* | 0.7 | -4.2 | 10.9 | -0.5 | -2.7
CCCN1C(=O)S/C(=C\c2ccc(N3CCOCC3)o2)C1=O | -1.2 | -9.4 | -0.8 | 5.7 | · | ·
COC(=O)[C@H](CC(C)C)N(Cc1cn(CC2CCCCC2)nn1)S(=O)(=O)c1ccccc1Br | · | · | 8.2 | · | · | ·
CCCC(=O)Nc1ncnc2c1ncn2[C@@H]1O[C@@H]2COP(=O)(O)O[C@H]2[C@H]1OC(=O)CCC | 40.7* | -0.5 | 1.5 | 32.9* | -1.1 | 37.2* | R2B FP artifact=-1.1;PKA-R2B act conf=33.8*
Cc1csc(NC(=O)c2ccc(Br)s2)n1 | 2.3 | 0.2 | 9.4 | -6.6 | · | ·
COc1ccc(NC(=S)NNc2ccc(S(=O)(=O)Nc3ccccc3C(=O)O)cc2[N+](=O)[O-])cc1 | 63.6* | -2.4 | -6.3 | 83.2* | 50.4* | 51.6* | R2B FP artifact=50.4*;PKA-R2B act conf=45.7*
COc1ccc(CCNC(=O)Cn2cnc3sc(C)c(-c4ccc(F)cc4)c3c2=O)cc1OC | 18.9* | -0.7 | -3.4 | -0.9 | 2.2 | 4.7
OCCSc1ncnc2c1oc1ccccc12 | 1.1 | -4.8 | 0.3 | -7.9 | · | ·
CCCNC(=O)CSc1nc(-c2cccs2)cc(C(F)(F)F)n1 | -16.1 | -0.1 | 9.6 | -16.0 | · | ·
Nc1nc(SCC(=O)Nc2ccc3c(c2)CCC3)n[nH]1 | 18.6* | -0.8 | -0.2 | -4.5 | 6.1 | 1.1
CCOc1ccc(N=Cc2ccc([N+](=O)[O-])cc2)c(O)c1 | 21.5* | -14.6 | 9.9 | -8.9 | 1.0 | 4.9
Cc1cc(=O)n2[nH]c(NCc3ccccc3F)nc2n1 | 30.4* | -1.3 | -3.6 | 35.9* | 33.9* | 34.6* | R2B FP artifact=33.9*;PKA-R2B act conf=31.5*
COC(=O)c1ccccc1NC(=O)C(=O)NCc1ccncc1 | 21.5* | -1.6 | -4.2 | -1.3 | 1.2 | 3.5
CCOC(=O)c1c(-c2ccccc2)csc1NC(=O)c1ccc(S(=O)(=O)N2CC(C)OC(C)C2)cc1 (stereo not given) | 3.4 | -0.3 | 4.2 | 3.2 | · | ·
Brc1ccccc1CN1CCC(N2CCCCC2)CC1 | 20.6* | -5.2 | -1.2 | 9.5 | 4.6 | 5.9
COc1ccccc1-c1csc(NC(=O)c2cc(-c3cccs3)nc3ccccc23)n1 | 23.0* | 0.5 | 4.2 | -8.3 | -0.5 | 2.9
SMILES | PKA-R1A activ | PG9 binder | NR1D1 modulator | PKA-R2B act | R1A FP artifact | PKA-R1A confirm | others
COc1ccc(C(=O)N2CCCC(Nc3ccc(C)c(C)c3)C2)c(OC)n1 (stereo not given) | 23.2* | -3.7 | 3.6 | 12.2 | 2.4 | -3.5
CCN1Cc2nnn(CC3CCCCC3)c2-c2ccccc2S1(=O)=O | · | · | 9.6 | · | · | ·
CC(C)CN(CC(C)C)C(=O)c1cn(C(C)c2ccccc2)nn1 (stereo not given) | · | · | 4.1 | · | · | ·
Nc1ncnc2c1ncn2C1O[C@H](COP(=O)(O)O)[C@@H](O)[C@H]1O (stereo not given in full) | · | · | 3.8 | · | · | ·
COc1ccc(OCc2cccc(C(=O)O)c2)cc1 | 13.0 | 2.4 | 3.8 | -10.7 | · | ·
Nc1ncnc2c1nc(Sc1ccc(Cl)cc1)n2[C@@H]1O[C@@H]2COP(=O)(O)O[C@H]2[C@H]1O | 106.8* | -4.3 | 0.0 | 106.4* | 3.8 | 106.5* | R2B FP artifact=3.8;PKA-R2B act conf=101.0*
CCCc1cc(=O)n2[nH]c(NCc3c(F)cccc3Cl)nc2n1 | 32.7* | -0.2 | 1.3 | 31.9* | 27.3* | 28.1* | R2B FP artifact=27.3*;PKA-R2B act conf=20.0*
O=[N+]([O-])c1cccc(NCCCN2CCC(C(O)(c3ccccc3)c3ccccc3)CC2)c1 | · | · | -3.3 | · | · | ·
CCn1c(SCc2ccccc2Cl)nnc1-c1ccccc1OC | · | · | -4.5 | · | · | ·
COc1ccc(-c2cc3nc(C)c(CCC(=O)NCc4ccco4)c(C)n3n2)c(OC)c1 | 4.3 | -1.8 | -6.9 | -6.8 | · | ·
Cc1ccccc1/C=C/c1cc[n+](C)cc1 | 8.8 | 0.0 | -3.7 | 8.6 | · | ·
Cc1nc2cc(-c3ccc(Cl)cc3)nn2c(C)c1CCC(=O)NCc1ccco1 | 25.2* | 1.2 | -4.7 | 9.9 | 0.8 | -1.6
CC1=C/C(=C(\c2cc(C)c(O)c(Br)c2)c2ccccc2S(=O)(=O)O)C=C(Br)C1=O | 34.3* | -73.7 | -13.7 | 40.2* | 58.7* | 55.1* | R2B FP artifact=58.7*;PKA-R2B act conf=55.4*
CSc1ncccc1C(=O)OCC(=O)NC1CC1 | 20.3* | -1.3 | -3.9 | 7.9 | 3.7 | 2.9
C#C[C@]1(O)CCC2C3CCC4=CC(=O)CC[C@@H]4C3CC[C@@]21CC (stereo not given in full) | · | · | -3.1 | · | · | ·
COc1cccc(C2C(C(N)=O)=C(C)Nc3nc(-c4ccccc4Cl)nn32)c1 (stereo not given) | 18.7* | -0.6 | 7.3 | -9.3 | 1.1 | -2.9
